GPT2 inhibitor = Primary qHTS assay for inhibitors of Glutamate pyruvate transaminase 2 (GPT2); Alanine aminotransferase 2 (Homo sapiens), Q8TD30; Recombinant GPT2, coupled pyruvate oxidase/HRP Amplex Red fluorescence; Potency, µM (highest dose often 57.7 µM), inactives show at the highest dose activity change, negative = inhibition, actives largely listed as inhibitors; hit rate 0.25% among 100,000; note: nearly all actives have a fitted effect of over 60% in size
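GPT2 10ng/uL, a-KG 250uM, L-Ala 2mM, HEPES pH7.5 + 0.0001% Tween; 30 min RT. Then Amplex mix (PO/HRP/ThPP), 30 min RT dark, fluorescence. AOA 50uM used as positive control.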
NPR1 antag = Natriuretic polypeptide receptor (hNpr1) antagonism - Primary qHTS | HEK293 hNpr1 GloSensor cGMP, ANP-stimulated luminescence | hit rate 1.6% among 76,000 | Potency, µM (titrated, usually from 46.3 µM), inactives show top-dose activity change, negative = inhibition, most hits filed as inhibitors | Atrial natriuretic peptide receptor 1 (Homo sapiens), P16066; calls by dose curve; note: nearly all actives have a fitted effect of over 60% in size
Target sequence (P16066 whole entry, looked up): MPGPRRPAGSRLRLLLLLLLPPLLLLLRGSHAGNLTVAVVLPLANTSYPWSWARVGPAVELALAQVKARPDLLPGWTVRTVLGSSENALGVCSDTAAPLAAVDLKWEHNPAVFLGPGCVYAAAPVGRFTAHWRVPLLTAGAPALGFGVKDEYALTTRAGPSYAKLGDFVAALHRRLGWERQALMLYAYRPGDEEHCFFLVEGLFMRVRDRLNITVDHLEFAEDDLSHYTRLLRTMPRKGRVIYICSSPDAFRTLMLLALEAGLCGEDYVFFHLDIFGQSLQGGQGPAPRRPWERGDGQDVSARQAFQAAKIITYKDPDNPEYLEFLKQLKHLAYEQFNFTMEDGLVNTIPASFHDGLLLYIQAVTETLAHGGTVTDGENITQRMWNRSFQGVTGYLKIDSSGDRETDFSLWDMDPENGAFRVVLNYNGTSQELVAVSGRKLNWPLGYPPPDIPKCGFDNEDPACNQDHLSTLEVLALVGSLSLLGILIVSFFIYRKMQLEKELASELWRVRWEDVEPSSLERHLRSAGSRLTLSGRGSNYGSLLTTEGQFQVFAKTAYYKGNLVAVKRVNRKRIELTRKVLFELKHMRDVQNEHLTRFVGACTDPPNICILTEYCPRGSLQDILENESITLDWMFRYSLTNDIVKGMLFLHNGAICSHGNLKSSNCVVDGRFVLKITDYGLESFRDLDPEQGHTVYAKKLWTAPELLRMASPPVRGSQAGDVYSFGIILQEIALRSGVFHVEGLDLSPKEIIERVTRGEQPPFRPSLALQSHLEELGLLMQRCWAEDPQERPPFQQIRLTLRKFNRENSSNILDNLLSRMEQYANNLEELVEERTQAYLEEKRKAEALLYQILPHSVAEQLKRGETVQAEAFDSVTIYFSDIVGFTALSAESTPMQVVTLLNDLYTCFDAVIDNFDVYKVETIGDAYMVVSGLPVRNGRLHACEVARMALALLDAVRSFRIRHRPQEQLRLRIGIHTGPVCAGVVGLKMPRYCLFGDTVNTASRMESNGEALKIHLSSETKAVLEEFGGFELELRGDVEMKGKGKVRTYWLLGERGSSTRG
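Compound pre-incubated 30 min at room temperature on GloSensor-loaded HEK293 cells stably carrying hNpr1 and the pGS-40F cGMP biosensor. Stimulation uses hNppA at 0.1 nM final; luminescence is taken at baseline and 20 min post-agonist.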
HEK293 tox = Cytotoxic Profiling in HEK 293 Cell Line of Diverse Libraries Using Quantitative High-Throughput Screening; hit rate 6.6% among 94,000; Potency, µM (highest dose often 115 µM), without a hit: top-dose activity change, negative = cytotoxicity, hits mostly inhibitors; HEK 293 viability, ATP luminescence (CellTiter-Glo), 48-72 h; note: nearly all actives have a fitted effect of over 60% in size
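ATP-coupled CellTiter-Glo luminescence served as viability read-out, recorded 10 min after reagent addition at room temperature. HEK 293 cells, 250 cells/well, had been incubated with pintool-transferred compound for 48 or 72 hr at 37 degree Celsius.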
Luciferase inh = Firefly luciferase inhibition profiling of diverse chemical library using quantitative high-throughput screening | AID 1347043, 2019 | Luciferin 4-monooxygenase (Photinus pyralis), P08659 | Potency, µM (titrated, usually from 115 µM), actives largely listed as inhibitors | purified P. pyralis luciferase, luminescence, biochemical | hit rate 2.5% among 76,000; note: nearly all actives have a fitted effect of over 65% in size
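Luminescence read by CCD imaging after purified firefly luciferase (10nM final) was added to substrate buffer holding 10uM D-luciferin and 10uM ATP, pH 7.5, pre-dosed with compound.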
NIH3T3 tox = Cytotoxic Profiling in NIH 3T3 Cell Line of Diverse Libraries Using Quantitative High-Throughput Screening; NIH 3T3 viability, CellTiter-Glo ATP luminescence, 48-72 h; Potency, µM (top dose mostly 96.7 µM), for inactives: top-dose activity change, negative = cytotoxicity, most hits filed as inhibitors; hit rate 4.3% among 94,000; AID 1345082, 2018; note: nearly all actives have a fitted effect of over 55% in size
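Mouse fibroblast NIH 3T3 cells, 400 per well, received compound via pintool and were incubated for 48 or 72 hr prior to CellTiter-Glo ATP luminescence measurement.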
* marks the source's active call; other numbers are inactive results; i = inactive; ? = inconclusive; · = not tested or not shown; [ ] = dose if it differs, or a comment. In the library only some 10% were active in any assay of this set; here they are far more common. Unless noted, calls come from the whole dose curve; as a rule, active = well fitted curve in the direction sought with a large enough effect; inconclusive = small, poorly fitted or top-dose-only effect, or another doubt; inactive = no such curve, though single readings can be large; an effect the other way counts as inactive or inconclusive. % is set by controls: 0 for no effect and ±100 for the full control effect; potency is the fitted concentration of half-maximal effect.

SMILES | GPT2 inhibitor | NPR1 antag | HEK293 tox | Luciferase inh | NIH3T3 tox
C=CCO[C@@H]1CCN2C(=O)c3cc(-c4ccccc4F)ccc3NC(=O)[C@H]12 | -11%[88.5 µM] | 2%[70.6 µM] | ? | i | ?
O=C(CC1=C2CCCCC2N(Cc2ccccc2)C1=O)NC1CCS(=O)(=O)C1 (centres undefined) | 1% | 2% | i | i | 0%
CCn1cc(-c2cc3c(cn2)CN(Cc2cccnc2)CCN3)cn1 | 3%[88.5 µM] | 2%[70.6 µM] | ? | 63µM* | 2%[138 µM]
CN(CCc1ccccc1)CCN1CC2(CCN(c3ncccc3C#N)CC2)OC1=O | 2% | -3% | 40µM* | i | ?
Cc1noc(C)c1Cn1cc2c3c(cccc31)[C@H](CC(C)C)N[C@H](C(=O)NCc1ccco1)C2 | -12% | -18% | ? | i | 20µM*
COc1cccc(CN2CCc3c(cc(C(=O)Nc4cc(C)ccc4C)n3C)C2)c1 | -8% | -22% | ? | 32µM* | ?
COc1cccc(N2C(=O)NC(=NC3CCCCC3)C23CCCN(CCC(C)C)C3)c1 (centres undefined) | 0% | · | 40µM* | · | ?
CCOC(=O)C1(Cc2ccccc2C)CCCN(C(=O)c2cc[n+]([O-])cc2)C1 (centres undefined) | -5% | 14% | -2% | i | i
O=C(Cc1c[nH]c2ncc(-c3cccnc3)cc12)NC1CCC1 | -10%[88.5 µM] | 10%[70.6 µM] | ? | i | 28µM*
CCn1c2ccccc2c2cc(C(=O)N3C[C@@H](Oc4ccccc4)C[C@@H]3C(=O)NC)ccc21 | i | -14% | 35µM* | ? | ?
Cc1cccc(-c2nc3cc(C(=O)NC4CCCCCC4)ccc3o2)n1 | 1% | · | ? | · | ?
CC(=O)Oc1c(-c2ccc(NC(=O)c3ccco3)cc2)c(-c2cccc(C)c2)nn1-c1cccc(F)c1 | ? | -13% | ? | i | ?
CCOc1ccc(C(=O)Nc2ccc3ncnc(N4CCCCC4)c3c2)cc1 | 5% | -3% | ? | i | ?
c1ccc(CCn2cnc3cccnc32)cc1 | -8%[88.5 µM] | -2%[70.6 µM] | -26%[230 µM] | 40µM* | -29%[174 µM]
COC(=O)[C@@H](C)NC(=O)[C@H]1CN(C(=O)c2cccnc2)CCN1S(C)(=O)=O | -27%[88.5 µM] | -1%[70.6 µM] | 2%[172 µM] | i | 5%[174 µM]
COc1ccc(-c2nccn3cc(C(=O)NCc4nc5ccccc5n4C)nc23)cc1 | -7% | ? | 28µM* | i | ?
C[C@@H](NC(=O)C1CCCCC1)c1c(-c2ccc(F)cc2)noc1C(=O)O | -2%[88.5 µM] | -1%[70.6 µM] | -7%[172 µM] | i | 40µM*
COc1ccc(CC(=O)Nc2ccc3ncnc(N4CCCCC4)c3c2)c(Cl)c1 | i | -18% | ? | i | ?
Cc1[nH]c2c(c1C(=O)N1CCCC(CCc3ccc(F)cc3)C1)C(=O)CCC2 (centres undefined) | -20% | ? | 32µM* | i | ?
O=C(O)CCn1ncc2cc(OCC3CCN(C(=O)Oc4ccccc4Cl)CC3)ccc21 | -5% | 4% | -25% | ? | 18µM*
Cc1cccc(NC(=O)Cn2c(=O)n(-c3ccccc3)c(=O)c3c2cc(C)n3C)c1 | 1% | 6% | 0% | i | i
CSc1cccc(NC(=O)C2CCCN(c3cnc4nc(C)c(C)nc4c3)C2)c1 (centres undefined) | i | 3% | -12% | i | -18%
COc1ccc(Nc2cc(-c3cccs3)nc3c(C)noc23)cc1OC | ? | -21%[70.6 µM] | 63µM* | i | 45µM*
CCCN(C)c1nccnc1OC1CCN(C(=O)CC(C)C)C1 (centres undefined) | i | -11% | ? | 18µM* | -27%
N#Cc1ccc(C(=O)N2CCC3(CC2)CN(c2cccc(F)c2)C3c2ccccc2)cc1 (centres undefined) | 1% | · | ? | · | ?
SMILES | GPT2 inhibitor | NPR1 antag | HEK293 tox | Luciferase inh | NIH3T3 tox
CCOCc1nc(C2CCCN2S(=O)(=O)c2cn(C)cn2)no1 (centres undefined) | i | 2% | 2% | i | 2%
O=C(NCc1ccccc1)c1ccc2nnc(-c3ccoc3)n2c1 | 2%[88.5 µM] | · | -8%[172 µM] | · | ?
Cc1nn(C)cc1CN1CC2(CCN(C(=O)C3CC3)CC2)CC1C(=O)O (centres undefined) | i | 1% | -1% | i | i
CC1(C)OC[C@H](NC(=O)Nc2ccc(Br)cc2Br)[C@H](c2ccccc2)O1 | -6% | · | · | · | ·
CC(C)NC(=O)Nc1ccc([C@H]2OCC(=O)N(Cc3cccnc3)[C@@H]2CO)cc1 | -2%[88.5 µM] | -3%[70.6 µM] | -5%[172 µM] | i | -8%[174 µM]
COc1ccc(C)cc1-c1ccc(COc2ccc3c(cnn3CCC(=O)O)c2)cc1 | 1%[88.5 µM] | -1%[70.6 µM] | ? | i | -16%[138 µM]
CC(C)C[C@@H]1N[C@H](C(=O)NC2CCCC2)Cc2cn(Cc3nccn3C)c3cccc1c23 | -9%[88.5 µM] | -1%[70.6 µM] | 40µM* | i | 89µM*
CCc1cccc2c(C(CC(=O)NCCc3ccccc3)c3cccc4c3OCO4)c[nH]c12 (centres undefined) | -20% | -20% | 18µM* | ? | 18µM*
Cc1ccc(S(=O)(=O)N(C)C2CCOc3ccccc32)cc1 (centres undefined) | -17%[88.5 µM] | -3%[70.6 µM] | 100µM* | i | ?
O=[S+]([O-])(NC1CCN(Cc2ccc(-c3ccsc3)cc2)C1)c1ccccc1 (centres undefined) | i | · | ? | · | ?
C=CCN1CCc2ccccc2N(CC(O)COc2ccc(OC)cc2)CCC1=O (centres undefined) | 5%[27.3 µM] | · | -21%[57.5 µM] | · | ?
O=C(CCC(F)(F)F)N1CCC(CCC(=O)N2CCC(Cc3ccccc3)CC2)CC1 | ? | ? | ? | i | ?
Cc1cc(NC(=O)C2CCN(C(=O)c3ncn4c3COC(c3ccc(F)cc3)C4)CC2)ccc1F (centres undefined) | 4% | -4% | -13% | 22µM* | -12%
CCOCCN1C(=O)COC[C@@H]1[C@H](O)c1ccc(NC(=O)COc2ccccc2)cc1 | 4%[88.5 µM] | 0%[70.6 µM] | -27%[172 µM] | i | -20%[138 µM]
Fc1ccccc1-c1nnc([C@H]2CCN(Cc3cccc(OC(F)(F)F)c3)C2)o1 | -2%[88.5 µM] | -1%[70.6 µM] | 112µM* | i | ?
CN1c2cc(C(=O)Nc3ccc(C#N)cc3)ccc2C(=O)N2CCCCC21 (centres undefined) | i | -5% | ? | i | 35µM*
COc1ccc(CNc2ncnc3c2CN(c2ccc(C)cc2)C(=O)N(C)C3)cc1OC | i | 0% | 1% | i | -20%

Screens (PubChem BioAssay)
